# A number with no mark means an inactive call. Calls come from the whole dose curve; as a rule, active = well fitted inhibition curve with a large enough effect; inconclusive = small, poorly fitted or top-dose-only effect; inactive = no such curve, though single readings can be large or run the other way.
# Experiment: qHTS assay for measurement of the activity of small molecule inhibitors on Zika virus induced Caspase-3 activity in human astrocytoma cells (AID 1224859)
# Conditions: SNB-19 ZIKV-induced caspase-3/7, luminescence, 6 h; series mostly up to 45.7 µM; activity change, negative = inhibition: at the top concentration
# Text: National Center for Advancing Translational Sciences [NCATS]
# Johns Hopkins University School of Medicine
# Increase in the Caspase-3 activity indicates an activation of apoptosis cell death pathway caused by Zika virus infection in certain types of neuronal cells including human neural progenitor cells (hNPCs), astrocytes, and astrocytoma cell line (SNB-19). This cell-based caspase-3 activity assay measures the increased caspase-3 activity in the astrocytoma cell line (SNB-19) after a 6-hour Zika virus infection with a luminescence readout. A decrease in the luminescence signal in this assay by small molecule treatment indicates an inhibitory effect of that small molecule on the Zika virus induced caspase-3 activity that may correlate with its effect on reduction of Zika virus caused cell death.
# The medium for SNB-19 cells is composed of RPMI 1640 (ATCC, Cat.# 30-2001), 10% fetal bovine serum (FBS) (GE healthcare Life Sciences, Cat.# SH30071.03), and 1% Pen/Strep (Gibco, Cat.# 15140-122). A Caspase-Glo 3/7 assay kit (catalog number G8092; Promega, Madison, WI) was used to detect caspase-3 activity induced by Zika virus infection in human cells. The reagent mixture was reconstituted as described in the protocol from the manufacturer. Polystyrene tissue culture treated and PDL coated white plates were obtained from Greiner Bio-One (Monroe, NC). Cells were seeded in 384- or 1536-well assay plates and cultured at 37 C with 5% CO2 for 16 to 20 hours. The typical cell seeding density in the 1536-well plate assay is 250 cells/well in 3ul medium for SNB-19 cells in tissue culture treated plates. Compounds were added to cells and incubated for one hour before addition of ZIKV solution to cells (2 FFU/cell). After incubation at 37 C with 5% CO2 for 6 hours, the reagent mixture of Caspase-Glo 3/7 assay kit was added to each well, followed by incubation at room temperature for 30 minutes. The luminescence intensity of the assay plates was measured using a ViewLux plate reader (PerkinElmer). Data were normalized by using the cell-containing wells without ZIKV as a negative control (0% induction of caspase 3/7 activity) and wells containing ZIKV infected cells (Caspase-3 activity induced) as a positive control (100% induction of caspase 3 activity). The percentage inhibitions of the increased Caspase-3 activity by small molecule inhibitors were then calculated.
row,SMILES,"activity change, negative = inhibition [%]"
1,N=S(=O)(O)Cc1noc2ccccc12,6.55
2,Brc1c(Br)c(Br)c2[nH]cnc2c1Br,4.76
3,c1ccc2c(c1)CC(N1CCN(c3cccc4c3OCCO4)CC1)C2,1.66
4,O=C(O)C1=CC(=C(c2ccc(O)c(C(=O)O)c2)c2ccc(O)c(C(=O)O)c2)C=CC1=O,-3.63
5,CCCC(=O)NCCc1c2n(c3ccc(OC)cc13)CCCc1ccccc1-2,2.54
6,CN(C)S(=O)(=O)c1ccc2c(c1)/C(=C/c1cc3c([nH]1)CCCC3)C(=O)N2,4.69
7,COc1cccc(OC)c1OCCNCC1CSc2ccccc2O1 (stereo not given),-3.52
8,COc1ccc2c(c1)c(CC(=O)O)c(C)n2C(=O)c1ccccc1,1.05
9,O=C1Cc2c([nH]c3ccc(Br)cc23)-c2ccccc2N1,30.1
10,C=CCNc1ncnc2ccc(Br)cc12,-0.953
11,CC(C)NCC(O)COc1ccc(CC(N)=O)cc1 (stereo not given),-3.25
12,CCOC(=O)C12CC1/C(=N/O)c1ccccc1O2 (stereo not given),-2.38
13,O=[N+]([O-])c1cccc2cn[nH]c12,-1.3
14,N#CC(C#N)=C(N)/C(C#N)=C/c1ccc(O)cc1,12.1
15,Nc1nc2c(cnn2CCc2ccccc2)c2nc(-c3ccco3)nn12,-0.562
16,Cc1ccc([N+](=O)[O-])cc1S(=O)(=O)N(C)C,-2.11
17,Nc1ncnc2c1ncn2C1CCCC1,6.24
18,C[C@@H](NCCc1ccc(O)cc1)[C@@H](O)c1ccc(O)cc1,-17.6
19,Nc1nc2[nH]c(=O)cnc2c(=O)[nH]1,9.1
20,c1ccc(C(NCc2cccnc2)(c2ccccc2)c2ccccc2)cc1,-4.44

row,SMILES,"activity change, negative = inhibition [%]"
1,O=C(O)c1cccnc1C(=O)O,2.93
2,Oc1cc(O)c2c(c1)O[C@H](c1ccc(O)c(O)c1)[C@@H](O)C2,-0.312
3,COc1cc(C(O)C(=O)O)ccc1O (stereo not given),8.18
4,CCCCS(=N)(=O)CC[C@H](N)C(=O)O (stereo not given in full),-13.9
5,COc1cc(CC(=O)O)ccc1O,-1.84
6,CN(C)CCC(c1ccc(Br)cc1)c1ccccn1 (stereo not given),2.21
7,Cn1c(=O)c2[nH]c(C3CCCC3)nc2n(C)c1=O,-1.85
8,OC[C@H]1O[C@H](n2cnc3c(N[C@H]4CCC[C@@H]4O)ncnc32)[C@H](O)[C@@H]1O,0.631
9,CC(C)C[C@H](NC(=O)C1OC1C(=O)O)C(=O)NCCCCN=C(N)N (stereo not given in full),13.7
10,OCC1NCC(O)C(O)C1O (stereo not given),-10.9
11,CCCn1c(=O)c2c(ncn2C)n(CCC)c1=O,-7.12
12,N[C@@H](CCC(=O)N[C@H](CSN=O)C(=O)NCC(=O)O)C(=O)O,11.5
13,CCCCOC(=O)NS(=O)(=O)c1sc(CC(C)C)cc1-c1ccc(Cn2c(CC)nc3c(C)cc(C)nc32)cc1,7.06
14,COc1cc(/C=C(\C#N)C(=O)Nc2nnc(C(F)(F)F)s2)ccc1OCc1ccc(C(F)(F)F)cc1C(F)(F)F,-3.15
15,COc1ccc(NC(=O)c2ccc(-c3ccc(-c4noc(C)n4)cc3C)cc2)cc1N1CCN(C)CC1,-12.3
16,NS(=O)(=O)c1cccc2c1c([N+](=O)[O-])cc1nc(O)c(O)nc12,2.47
17,CCCCOc1cc(CC2CNC(=O)N2)ccc1OC (stereo not given),-3.37
18,Cc1nc(N=Nc2cc(S(=O)(=O)O)c3cc([N+](=O)[O-])cc(S(=O)(=O)O)c3c2)c(COP(=O)(O)O)c(C=O)c1O,-1.34
19,Cc1nc2c(OCc3ccccc3)cccn2c1CC#N,-6.27
20,N[C@H](C(=O)O)[C@H](Cc1ccccc1)C(=O)O,6.8

# Source: PubChem BioAssay (NCATS)
